Screening results as filed in PubChem.
PP1 inh: blocks human PP1-alpha phosphatase, a PP5 counter-screen. purified PP1alpha, OMFP fluorescence. inhibition, % at 6.7 µM. actives 0.9% (n = 320,000). AID 2235;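 active = inhibition above the mean inhibition of all tested compounds plus 3 SD, computed separately for each screening campaign, cut at about 15% in these data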
PP5 primary: inhibitors of human protein phosphatase 5 (PP5). purified PP5c, OMFP substrate fluorescence. inhibition, % at 6.7 µM. actives 0.18% (n = 320,000). AID 1987;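 active = inhibition above the campaign's mean inhibition across all tested compounds plus 3 SD, cut at about 9.5% in these data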;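 also: 0% = DMSO only and 100% = 100 µM cantharidin control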
PAFAH2 FP inh: inhibitors of human PAFAH2. Q99487. recombinant PAFAH2, FP-rhodamine activity probe, fluorescence polarization. inhibition, % at 3.39 µM. actives 0.99% (n = 340,000);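 active = inhibition above the mean over all tested compounds plus 3 SD, cut at about 30% in these data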;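 also: inhibitors block probe labeling of enzyme so polarization drops; 0% = enzyme with DMSO and 100% = wells lacking PAFAH2 protein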
pPAFAH FP inh: inhibitors of human plasma PAF acetylhydrolase (pPAFAH). Q13093. recombinant pPAFAH, FP-rhodamine probe fluorescence polarization. inhibition, % at 3.39 µM. actives 1.5% (n = 330,000). AID 463082;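 active = inhibition above the mean inhibition across the screen plus 3 SD, cut at about 25% in these data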;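 also: inhibitors block binding of the rhodamine activity-based probe so polarization drops; 0% = enzyme with DMSO and 100% = wells lacking pPAFAH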
PAFAH1B3 inh: blocks human PAF acetylhydrolase 1B catalytic subunit 3; actives 0.28% (n = 340,000); inhibition, % at 3.39 µM; recombinant PAFAH1B3, FP-rhodamine probe, fluorescence polarization; Q15102; AID 492972;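 active = inhibition above the screen-wide average of all tested compounds plus 3 SD, cut at about 25% in these data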;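 also: 0% = enzyme with DMSO only and 100% = wells lacking PAFAH1B3 protein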
Target sequence (Q15102 whole entry, looked up): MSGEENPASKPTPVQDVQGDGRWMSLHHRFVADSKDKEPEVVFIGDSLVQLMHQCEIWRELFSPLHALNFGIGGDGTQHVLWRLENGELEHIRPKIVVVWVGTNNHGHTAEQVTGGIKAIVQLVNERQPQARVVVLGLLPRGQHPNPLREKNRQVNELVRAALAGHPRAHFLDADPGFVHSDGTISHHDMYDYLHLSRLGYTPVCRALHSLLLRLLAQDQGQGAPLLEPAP
PAFAH1B2 inh: PAFAH1B2 (human) inhibition; recombinant PAFAH1B2, FP-rhodamine activity probe, fluorescence polarization; inhibition, % at 3.39 µM; actives 1.2% (n = 340,000); AID 492953;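 active = inhibition above the mean of all tested compounds plus 3 SD, cut at about 24% in these data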;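 also: 0% = enzyme with DMSO and 100% = wells lacking PAFAH1B2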
Target sequence (P68402 whole entry, looked up): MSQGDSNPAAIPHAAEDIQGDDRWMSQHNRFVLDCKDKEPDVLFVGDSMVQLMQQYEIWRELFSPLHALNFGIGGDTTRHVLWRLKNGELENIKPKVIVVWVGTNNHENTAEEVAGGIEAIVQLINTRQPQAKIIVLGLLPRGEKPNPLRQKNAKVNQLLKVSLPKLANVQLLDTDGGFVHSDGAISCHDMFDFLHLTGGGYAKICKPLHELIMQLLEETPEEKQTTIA
Active calls of the source: *. Rows were chosen to be rich in hits. Some 3.4% of all compounds tested hit in one or more screens of this group.

For c1ccc(NC(=NCc2ccco2)c2ccccc2)cc1 the results were PP1 inh 0, PP5 primary 1, PAFAH2 FP inh 2, pPAFAH FP inh -4, PAFAH1B3 inh -6 and PAFAH1B2 inh 3.
Screening Cc1csc(NC(=O)c2cccn2C)n1 returned PP1 inh 2, PP5 primary 0, PAFAH2 FP inh 6, pPAFAH FP inh 7, PAFAH1B3 inh 4 and PAFAH1B2 inh 0.
Screening CCN(CC)CCN(C(=O)c1ccccc1OC)c1nc2ccc(F)cc2s1 returned PP1 inh 4, PP5 primary 4, PAFAH2 FP inh 3, pPAFAH FP inh -3, PAFAH1B3 inh 8 and PAFAH1B2 inh 3.
`COc1cc(C(C)=O)ccc1COc1ccc(C(=O)OCC(=O)NC2CCS(=O)(=O)C2)cc1OC` (stereo not drawn) gave PP1 inh 1, PP5 primary 3, PAFAH2 FP inh 11, pPAFAH FP inh 2, PAFAH1B3 inh 3 and PAFAH1B2 inh 6.
Screening COc1ccccc1C1=NC(c2ccc(C)cc2)N=C1C (stereo not drawn) returned PP1 inh -3, PP5 primary 3, PAFAH2 FP inh -4, pPAFAH FP inh 25*, PAFAH1B3 inh 8 and PAFAH1B2 inh 8.
Screening CC1(C)Cc2c(C#N)c(N3CCN(C(=O)c4ccccc4Cl)CC3)nc(-c3ccco3)c2CS1 returned PP1 inh 17*, PP5 primary 4, PAFAH2 FP inh 10, pPAFAH FP inh 34*, PAFAH1B3 inh 5 and PAFAH1B2 inh 4.
COc1ccc(OC)c(NC(=O)CCN2CCCCC2)c1 was read as PP1 inh -5, PP5 primary -1, PAFAH2 FP inh 11, pPAFAH FP inh 0, PAFAH1B3 inh -1 and PAFAH1B2 inh 6.
For C#CCOCCOCCOCCNc1nc(N2CCN(C(=O)CCCCCCCCCCNC(=O)[C@H](CO)n3cc(CCCSC)nn3)CC2)nc(N2CCN(C(=O)CCCCCCCCCCNC(=O)[C@H](CCCCN)n3cc(C[C@@H](C)CC)nn3)CC2)n1 the results were PP1 inh 51*, PP5 primary 5 and pPAFAH FP inh 1.
`Cc1ccc(NC(=O)Cn2nc(-c3ccccc3)nc2-c2ccccc2)c(C)c1` gave PP1 inh -3, PP5 primary 0, PAFAH2 FP inh 9, pPAFAH FP inh 1, PAFAH1B3 inh -5 and PAFAH1B2 inh 0.
Oc1c(Cl)cc(Cl)c2cccnc12 was read as PAFAH2 FP inh -2, PAFAH1B3 inh 5 and PAFAH1B2 inh 2.
For Cc1ccc(S(=O)(=O)N(C)C)cc1NC(=O)COC(=O)C1=COCCO1 the results were PP1 inh -5, PP5 primary -2, PAFAH2 FP inh 27, pPAFAH FP inh -4, PAFAH1B3 inh 4 and PAFAH1B2 inh 1.
`CCCc1cc(=O)[nH]c(SCC(=O)Nc2cc(S(=O)(=O)N3CCCCC3)ccc2C)n1` gave PP1 inh 0, PP5 primary 2, PAFAH2 FP inh -2, pPAFAH FP inh 4, PAFAH1B3 inh 15 and PAFAH1B2 inh 24*.
`CCc1ccc(-c2cc(C(=O)Nn3cnnc3)c3ccccc3n2)cc1` gave PP1 inh 0, PP5 primary 3, PAFAH2 FP inh -5, pPAFAH FP inh -4, PAFAH1B3 inh 5 and PAFAH1B2 inh 72*.
Screening COC(=O)C(Cc1ccc(O)cc1)NC(=O)C(C)NC(=O)c1ccc(C(C)(C)C)cc1 (stereo not drawn) returned PP1 inh 1, PP5 primary 3, PAFAH2 FP inh 6, pPAFAH FP inh 4, PAFAH1B3 inh 7 and PAFAH1B2 inh 27*.
Screening O=C(Nc1ccc(Cl)cc1)Nc1ccc(S(=O)(=O)Nc2ncccn2)cc1 returned PP1 inh -3, PP5 primary 0, PAFAH2 FP inh -5, pPAFAH FP inh 0, PAFAH1B3 inh 2 and PAFAH1B2 inh -1.
`O=C(NCC1CCCO1)c1ccc(COc2ccc(Cl)cc2)cc1` (stereo not drawn) gave PP1 inh 2, PP5 primary 1, PAFAH2 FP inh 3, pPAFAH FP inh 5, PAFAH1B3 inh -2 and PAFAH1B2 inh 29*.
`O=C(CSc1nc2ccccc2s1)Nc1cc(S(=O)(=O)N2CCOCC2)ccc1O` gave PP1 inh -2, PP5 primary 0, PAFAH2 FP inh 84*, pPAFAH FP inh 18, PAFAH1B3 inh 19 and PAFAH1B2 inh 87*.
Screening CCC(C)C(=O)Nc1nnc(SCC(=O)Nc2ccccc2F)s1 (stereo not drawn) returned PP1 inh -1, PP5 primary -4, PAFAH2 FP inh -1, pPAFAH FP inh 2, PAFAH1B3 inh 13 and PAFAH1B2 inh 4.
For COc1ccc(-c2nc(C(=O)NCCCN3CCOCC3)cc3c2[nH]c2ccccc23)cc1OC the results were PP1 inh 0, PP5 primary 2, PAFAH2 FP inh -1, pPAFAH FP inh 9, PAFAH1B3 inh 3 and PAFAH1B2 inh 3.
For O=C(NCc1ccc(F)cc1)C(=O)NCC1OCCCN1S(=O)(=O)c1cccs1 (stereo not drawn) the results were PP1 inh 2, PP5 primary 0, PAFAH2 FP inh -14, pPAFAH FP inh 7, PAFAH1B3 inh 2 and PAFAH1B2 inh 30*.
Screening O=S(=O)(NCc1ccccc1)NCc1ccc(Cl)cc1Cl returned PP1 inh 0, PP5 primary -5, PAFAH2 FP inh 9, pPAFAH FP inh 2, PAFAH1B3 inh 4 and PAFAH1B2 inh 28*.
Screening CCCCC(CC)CO (stereo not drawn) returned PAFAH2 FP inh 5, pPAFAH FP inh 1, PAFAH1B3 inh 5 and PAFAH1B2 inh 1.
Cn1cccc1/C=C1/SC(=S)N(CC(=O)O)C1=O was read as PP1 inh 4, PP5 primary 2, PAFAH2 FP inh 0, pPAFAH FP inh 3, PAFAH1B3 inh 8 and PAFAH1B2 inh -1.
For O=C(O)COc1ccccc1C(Nc1ccccn1)c1cc(Cl)c2cccnc2c1O (stereo not drawn) the results were PP1 inh 6, PP5 primary -2, PAFAH2 FP inh 29, pPAFAH FP inh 32*, PAFAH1B3 inh 3 and PAFAH1B2 inh 2.
Screening O=C(NCc1ccc(F)cc1)C(=O)NCC1OCCN1S(=O)(=O)c1ccc2c(c1)OCCO2 (stereo not drawn) returned PP1 inh -2, PP5 primary -1, PAFAH2 FP inh 4, pPAFAH FP inh 8, PAFAH1B3 inh 5 and PAFAH1B2 inh 10.
Cc1cccc2c(N=Nc3ccc(S(=O)(=O)Nc4ccc(Cl)cc4)cc3[N+](=O)[O-])c(O)[nH]c12 was read as PP1 inh 0, PP5 primary -2, PAFAH2 FP inh -20, pPAFAH FP inh 33*, PAFAH1B3 inh 3 and PAFAH1B2 inh -6.
O=C(NCc1ccco1)c1cc2c(s1)CSC2 was read as PP1 inh 9, PP5 primary 3 and pPAFAH FP inh 28*.
